The list is not random: actives were taken first. Their share in the collection is about 2.6%.
GPR7 antagonist: blocks human GPR7 receptor signaling. P48145. GPR7-expressing cells, fluorescence antagonist assay. inhibition, % at 4.4 µM. 1.1% of 290,000 active. AID 1861; in the data active means inhibition above about 16%, passing the limit was not always enough;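 further: cells stimulated with the agonist NPW; 0% = agonist with vehicle and 100% = vehicle without agonist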
Target sequence (P48145 whole entry, looked up): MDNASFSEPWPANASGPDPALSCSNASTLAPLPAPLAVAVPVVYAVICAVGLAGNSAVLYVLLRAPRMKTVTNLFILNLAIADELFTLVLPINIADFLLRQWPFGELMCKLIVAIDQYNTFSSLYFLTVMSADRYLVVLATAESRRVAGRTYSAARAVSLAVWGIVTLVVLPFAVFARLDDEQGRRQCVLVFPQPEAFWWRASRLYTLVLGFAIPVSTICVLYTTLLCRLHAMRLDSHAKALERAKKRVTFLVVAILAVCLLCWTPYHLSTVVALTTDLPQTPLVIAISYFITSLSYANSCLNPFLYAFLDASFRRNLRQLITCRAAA
BaF3 parental: parental Ba/F3 viability inhibition as JAK2V617F counter-screen | CellTiter-Glo ATP luminescence | inhibition, % at 5.6 µM | 1.1% of 220,000 active | AID 1486;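 active means inhibition above a per-campaign cutoff, the mean inhibition of all tested compounds plus 3 SD, cut at about 27% in these data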;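 further: 0% = DMSO wells and 100% = JAK Inhibitor I control wells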
KLF5 inh: suppresses KLF5 promoter-driven expression. AID 1700. inhibition, % at 5 µM. DLD-1 KLF5 promoter-luciferase reporter, luminescence. 0.23% of 290,000 active;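 active means inhibition above a per-plate limit of that plate's mean compound inhibition plus 3 SD, cut at about 60% in these data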;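 further: 0% = DMSO wells and 100% = LY294002 at 200 µM; higher means less KLF5 promoter-driven luciferase light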
DNA FID counter: fluorescent intercalator displacement, NS3 helicase counter-screen; AID 1845; 0.17% of 290,000 active; DNA fluorescent intercalator displacement, fluorescence; inhibition, % at 7.9 µM; in the data active means inhibition above about 37%;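 further: 0% = vehicle and 100% = reference compound; higher means more ethidium bromide displaced from hairpin DNA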
IEC-6 tox: IEC-6 cytotoxicity, counter-screen for KLF5 inhibitors | luminescence viability | inhibition, % at 5 µM | 0.78% of 290,000 active;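 further: 0% = plate median of test compound wells and 100% = cytotoxic reference compound wells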
Ba/F3 V617F tox: reduce viability of Ba/F3 cells dependent on JAK2V617F; inhibition, % at 5.6 µM; Ba/F3 EpoR-JAK2V617F viability, ATP luminescence; 1.1% of 220,000 active;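 active means inhibition above the campaign mean plus 3 SD over all tested compounds, cut at about 24% in these data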;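 further: cytokine-independent growth of Ba/F3 cells driven by EpoR plus mutant JAK2; 0% = DMSO-treated cells and 100% = JAK inhibitor I control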
IEC-6 cytotox cf: IEC-6 cytotoxicity, confirmation assay. 63% of 1,900 active. inhibition, % at 5 µM. AID 1907. IEC-6 rat intestinal epithelial viability, luminescence. shares compounds with IEC-6 tox;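 further: 0% = vehicle and 100% = reference cytotoxic drug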
* hit, by the source's call; . = not tested or not shown. Unless noted, no stated cut-off is given here; in the data, active means inhibition above about 22%; inactive means the rest.

SMILES | GPR7 antagonist | BaF3 parental | KLF5 inh | DNA FID counter | IEC-6 tox | Ba/F3 V617F tox | IEC-6 cytotox cf
CCc1c(C(=O)NC2CCCc3ccccc32)[nH]c(C)c1C(C)=O (configuration not stated) | 1 | . | 25 | -35 | 47* | . | 18
Cc1c(C(=O)OC2CCCC2)[nH]c2c1C(=O)CC(c1ccco1)C2 (configuration not stated) | 14 | 81* | 56 | -15 | 88* | 77* | 57*
CCCN(CCC)c1nc(-c2ccccn2)nc2ccccc12 | -17 | . | 34 | 5 | 93* | . | 33*
Cc1ccc(F)c(NC(=S)Nc2cccc3ccccc23)c1 | -16 | . | -80 | 1 | 65* | . | -2
Cc1ccccc1C(=O)N1CCN(c2ncccn2)CC1 | -21 | . | 16 | -4 | 1 | . | .
Cc1cc(C)nc(NC(=O)c2cccc(Br)c2)n1 | -5 | . | -8 | 0 | 12 | . | .
COc1cc(NS(=O)(=O)c2ccc(OC)c(C)c2C)c(OC)cc1Cl | 10 | 51* | 53 | -18 | 35* | 57* | 52*
CCC(CC)c1nnc(NC(=O)c2cc(-c3ccccc3)nc3ccccc23)s1 | -10 | 1 | 4 | -2 | 1 | -5 | .
CCN(CC)c1ccc2cc(-c3nc4ccccc4n3C)c(=O)oc2c1 | 17* | 77* | 50 | -5 | 84* | 69* | 66*
CCO[C@@H]1OC(C(=O)NCc2ccccc2)=C[C@H](c2ccc3c(c2)OCO3)[C@H]1CCCO | -15 | 0 | -4 | -27 | -3 | -2 | .
COc1ccc(Nc2nc(N)nc(CN3CCOCC3)n2)cc1 | -5 | 7 | -24 | -5 | -6 | 0 | .
Cc1ccc(C(=O)N2CCN(c3ccc([N+](=O)[O-])c(NCc4cccnc4)c3)CC2)cc1 | -14 | 6 | -8 | -26 | 6 | 4 | .
CN(C)c1nc(=NCc2ccco2)ss1 | 8 | 8 | -5 | -2 | 97* | 12 | 30*
Oc1ccccc1/C=N/Nc1nccnc1Cl | -2 | 8 | -58 | -8 | 1 | 10 | .
Cc1cc(C(=O)Nc2nc3ccc(Cl)cc3s2)nn1C | -6 | 0 | -148 | -1 | -5 | -4 | .
COc1ccc(Nc2ncnc3scc(-c4ccc(OC)cc4)c23)cc1 | 16 | 6 | -11 | -8 | 24* | 1 | 20
COC(=O)/C=C/c1ccc2c(c1)OCO2 | -7 | 9 | 12 | -9 | -1 | 2 | .
C=CCn1c(SCC(=O)c2cccs2)nc2sc(C)cc2c1=O | -8 | -1 | -6 | -10 | 66* | -4 | 44*
O=c1[nH]c(-c2ccccn2)nc(C(F)(F)F)c1Br | -8 | 28* | 60 | -7 | 68* | 9 | 24*
Cc1onc(-c2ccccc2)c1C(=O)Nc1cc(C(F)(F)F)ccc1N1CCOCC1 | 7 | 81* | 44 | -19 | 77* | 84* | 50*
Cn1sc(NC(=O)c2ccc(Cl)cc2)nc1=O | 3 | 4 | -100 | 1 | -1 | 2 | .
Cc1ccc(NC(=O)COC(=O)c2cc(Cl)ccc2[N+](=O)[O-])cc1 | -4 | -1 | -27 | -2 | -3 | -3 | .
CCCC(=O)Nc1nc2ccc(NC(=O)c3ccccc3F)cc2s1 | 0 | 80* | 36 | -3 | 75* | 82* | 55*
Nc1nc(Cl)nc2c1ncn2[C@H]1C[C@H](O)[C@@H](CO)O1 | -13 | 95* | 19 | 1 | 90* | 101* | 68*
COc1cc(OC)cc(C(=O)Nc2ccc(N3CCN(C(=O)c4cccs4)CC3)cc2)c1 | 3 | . | 20 | -34 | 36* | . | 31*
SMILES | GPR7 antagonist | BaF3 parental | KLF5 inh | DNA FID counter | IEC-6 tox | Ba/F3 V617F tox | IEC-6 cytotox cf
COc1ccc(C(=O)N/N=C(\c2ccccc2)c2ccccn2)cc1 | 6 | 68* | 25 | -15 | 28* | 74* | 65*
O=S(=O)(Nc1cccnc1Cl)c1ccc2c(c1)OCCO2 | -11 | 7 | 7 | -2 | 2 | -2 | .
O=C(Nc1ccc(Cl)cc1)Nc1ccon1 | -4 | . | -19 | -9 | 29* | . | 9
CCn1[nH]c(=O)c(=Nc2c(C)n(C)n(-c3ccccc3)c2=O)cc1-c1ccc(Cl)cc1 | 0 | 1 | 4 | -40 | -4 | 1 | .
CC(=O)NC(c1ccc(Cl)cc1Cl)c1ccc2cccnc2c1O (configuration not stated) | -10 | . | 59 | -26 | 49* | . | 73*
O=C1c2ccccc2C(=O)N1OCc1ccc(Cl)cc1 | -3 | 3 | -19 | -3 | -6 | 0 | .
COc1ccccc1CN(CC(=O)NCc1ccc2c(c1)OCO2)C(=O)c1csnn1 | -8 | . | -21 | -21 | -2 | . | .
CC1CC(C)(C)Nc2ccc(N=O)cc21 (configuration not stated) | -4 | 93* | -62 | 7 | 24* | 97* | 21
O=C(Nc1ccc(F)cc1)c1nc(S(=O)(=O)Cc2ccccc2)ncc1Cl | 16 | . | 18 | -8 | 91* | . | 12
Cc1ccc(C(C)C)c(OCc2ccc(C(=O)N/N=C/c3cccc(O)c3O)cc2)c1 | -6 | 90* | 34 | -9 | 41* | 97* | 78*
Cc1[nH]c2ccccc2c1/C=N/Nc1nc(Nc2ccc(F)cc2)nc(N2CCOCC2)n1 | -12 | 10 | 18 | -15 | 56* | 0 | 96*
CCOC(=O)c1nc(NCc2cccc(OC)c2)c2ccccc2n1 | -3 | 6 | 3 | -15 | 2 | -1 | .
CCN1/C(=C/c2ccc3cc(C)ccc3[n+]2CC)Sc2ccccc21 | 44* | 106* | 41 | 0 | 50* | 102* | 70*
O=C(CCl)N(c1ccccc1)c1c[nH]c2ccccc12 | 1 | 50* | 1 | -9 | 34* | 101* | 10
COc1ccc(C(=O)Nc2ccc(NC(=O)c3ccccn3)cn2)cc1 | 6 | . | -21 | -24 | -5 | . | .
COc1c(Cl)cc(Cl)cc1/C=N/NC(=O)c1nnn(-c2nonc2N)c1CN1CCC(C)CC1 | -3 | . | -24 | -7 | -2 | . | .
CCOC(=O)N=Nc1c(O)n(CC(=O)OC)c2ccccc12 | -18 | 2 | -11 | -2 | 3 | 6 | .
Cc1cc(C)nc(SC2=CS(=O)(=O)c3ccccc32)n1 | -8 | 0 | -5 | 1 | -2 | 1 | .
CC(C)Cn1c(N)c(C(=O)COC(=O)c2ccc(Cl)cc2)c(=O)n(C)c1=O | 5 | 5 | -12 | -17 | -1 | -1 | .
CC(C)OC(=O)c1cc2c(ccn2C)n1CC(=O)N1CCC(Cc2ccccc2)CC1 | -5 | 8 | 5 | -41 | 40* | 5 | 7
CCCCN=C1NN=C(c2ccc3c(c2)OCCO3)CS1 | 10 | 7 | 28 | 1 | -3 | -6 | .
O=C(c1ccc2c(=O)n(Cc3ccc4c(c3)OCO4)c(=S)[nH]c2c1)N1CCCCC1 | 2 | 4 | -41 | 1 | 1 | -3 | .

Screening data: PubChem, The Scripps Research Institute Molecular Screening Center
